From PubChem BioAssay (NCI)
About 83,000 compounds went through this panel and 20% of them were active in at least one assay; those are over-represented in the sample as a whole.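 Results are percent growth after 48 hours of single-concentration exposure. 100 means growth as in untreated cells, lower positive values show inhibition; negative values down to -100 show cell death.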 Activity calls are given as the source filed them. The calls were made as follows: active = growth percent below 10; inactive = the rest.

What was measured:
Experiment in all cases: NCI-60 one-dose screen, 48 h (100 = growth as untreated, 0 = no growth, -100 = all killed)
Conditions in all cases: 10 µM unless noted
[1] = tested on: HCT-15 colon
[2] = tested on: HT29 colon
[3] = tested on: SNB-75 CNS
[4] = tested on: SNB-19 CNS
[5] = tested on: U251 CNS
[6] = tested on: PC-3 prostate
[7] = tested on: SK-MEL-5 melanoma
[8] = tested on: UACC-62 melanoma
[9] = tested on: LOX IMVI melanoma
[10] = tested on: SK-MEL-28 melanoma
[11] = tested on: SK-MEL-2 melanoma
[12] = tested on: EKVX NSCLC
[13] = tested on: SN12C renal
[14] = tested on: UO-31 renal
[15] = tested on: TK-10 renal
[16] = tested on: ACHN renal
[17] = tested on: CAKI-1 renal
[18] = tested on: A498 renal
[19] = tested on: CCRF-CEM leukemia
[20] = tested on: MOLT-4 leukemia

Measured: growth

CCOC(=O)c1c[nH]n2c(=S)ncnc12
inactive: [1] 102% | [2] 100% | [3] 90.7% | [4] 96.1% | [5] 102% | [6] 117% | [7] 105% | [8] 97.5% | [9] 96.4% | [10] 108% | [11] 94.8% | [12] 108% | [13] 99.4% | [14] 84.8% | [15] 99.6% | [16] 99.7% | [17] 102% | [18] 98.5% | [19] 101% | [20] 90.7%

O=[N+]([O-])c1ccc(O)c(-c2nc3ccccc3s2)c1
inactive: [1] 89% | [2] 96.6% | [3] 86.9% | [4] 64.1% | [5] 71.6% | [6] 70.6% | [7] 25.3% | [8] 41.3% | [9] 61% | [10] 64.3% | [11] 99% | [12] 83.6% | [13] 64.9% | [14] 43.5% | [15] 82.4% | [16] 85.6% | [17] 73% | [18] 42.6% | [19] 77.3% | [20] 65.3%

COc1ccc(C(=O)CSc2nccc(Nc3ccc(C(=O)O)cc3)n2)cc1
inactive: [1] 100% | [2] 104% | [3] 102% | [4] 101% | [5] 98% | [6] 102% | [7] 93.6% | [8] 89.7% | [9] 101% | [10] 100% | [11] 103% | [12] 103% | [13] 99.3% | [14] 82% | [15] 103% | [16] 101% | [17] 97.7% | [18] 106% | [19] 105% | [20] 106%

O=C1CC(C(F)(F)F)Cc2nc3ccc(Br)cc3cc21 (stereo not given)
inactive: [1] 89.9% | [2] 98.2% | [3] 78.5% | [4] 92% | [5] 92.2% | [6] 82% | [7] 92.6% | [8] 81.1% | [9] 91.1% | [10] 96.5% | [11] 107% | [12] 81% | [13] 85.8% | [14] 59.7% | [15] 145% | [16] 91.5% | [17] 75.5% | [18] 49.7% | [19] 98.1% | [20] 77.8%

CC(C)[C@H]1COC(=O)N1[C@@H]1C(=O)N([C@@H](CCC(=O)N2CCN(C3CCCC3)CC2)C(=O)N[C@@H]2CCCc3ccccc32)[C@@H]1/C=C/c1cccc(Cl)c1
active: [9] -18.3%
inactive: [1] 34.1% | [2] 13% | [3] 92% | [4] 56.6% | [5] 46.6% | [6] 25.7% | [7] 11.7% | [8] 67.8% | [10] 71.7% | [11] 60% | [12] 58.8% | [13] 59.6% | [14] 43.5% | [15] 54.2% | [16] 57.8% | [17] 59.3% | [18] 27.9% | [19] 42% | [20] 24.1%

CC(C)=CC/C=C(/C)[C@H]1CC[C@]2(C)[C@@H]1CC[C@@H]1[C@@]3(C)CCC(=O)NC(C)(C)[C@@H]3CC[C@]12C
active: [2] -0.044% [100 µM] | [5] -67% [100 µM] | [7] -93.5% [100 µM] | [8] -24.4% [100 µM] | [9] -90.1% [100 µM] | [10] -77.3% [100 µM] | [11] 3.93% [100 µM] | [13] -81.2% [100 µM] | [14] -98.7% [100 µM] | [15] 3.59% [100 µM] | [16] -63.5% [100 µM] | [17] 6.46% [100 µM] | [18] -16.4% [100 µM] | [19] -9.45% [100 µM] | [20] -14.3% [100 µM]
inactive: [1] 11.7% [100 µM] | [3] 19.7% [100 µM] | [4] 24.9% [100 µM] | [6] 16.5% [100 µM] | [12] 29.7% [100 µM]

CCn1cc(-c2ccnc(NCCNS(=O)(=O)c3cccc4ccccc34)c2)c(-c2cccc(O)c2)n1
inactive: [1] 96.7% | [2] 92.9% | [3] 107% | [4] 106% | [5] 53% | [6] 83.2% | [7] 95.8% | [8] 97.2% | [9] 111% | [10] 107% | [11] 111% | [12] 96.9% | [13] 96.7% | [14] 90.3% | [15] 114% | [16] 100% | [17] 102% | [18] 91.5% | [19] 95% | [20] 93.1%

CC(=O)O.CC(=O)O.O.[Fe]
inactive: [1] 111% | [2] 98.7% | [3] 114% | [4] 98.2% | [5] 107% | [6] 93.4% | [7] 107% | [8] 93.7% | [9] 100% | [10] 112% | [11] 109% | [12] 147% | [13] 95.2% | [14] 89% | [15] 105% | [16] 107% | [17] 130% | [18] 89.8% | [19] 131% | [20] 116%
